Screening results: PubChem, National Center for Advancing Translational Sciences (NCATS)
Shiga inhibitor: Shiga toxin inhibition; Vero cells, Shiga toxin protein synthesis inhibition reporter; inhibition, % at 38.7 µM; 9.2% of 290,000 active; AID 2315; in the data active = inhibition mostly above about 28%, no sharp cut-off; inactive = mostly below about 43%
Pf growth 48h: P. falciparum growth inhibition at 48 hours (one generation); P. falciparum luciferase growth in erythrocytes, 48 h; Potency, µM (highest dose often 28.7 µM), most hits filed as inhibitors; 5.9% of 310,000 active
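Read-out is firefly luciferase luminescence from an integrated reporter in P. falciparum, so falling signal marks reduced parasite growth. Infected erythrocytes were at 2% hematocrit and 0.1% parasitemia (final) in Albumax-supplemented RPMI 1640.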
HCMV inh: blocks human cytomegalovirus replication; HFF cells, HCMV-luciferase reporter, 72 h; active compounds read low; activity change, negative = inhibition, % at 57.5 µM; 4.5% of 410,000 active; in the data active = activity change below about -60%; inconclusive = no clear call, values can overlap the other calls; inactive = above about -39%
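Human foreskin fibroblasts infected with luciferase-reporter HCMV at MOI 1 PFU/cell, compounds at two doses. Luciferase measured 72 h post infection; normalized to buffer-only basal and Salinomycin (10uM) controls.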
HCV inh: HCV inhibition. Potency, µM (top dose mostly 41.8 µM), hits mostly inhibitors. 3.4% of 340,000 active. Huh7.5.1 HCVcc-Cre infection, luciferase reporter, 44 h
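After 44 h co-culture of compound, cells and HCVcc-Cre (~0.5 moi), substrate is added for 15 min at room temperature and luciferase measured over 15 sec. Cells were seeded at 1,000/well and pre-cultured 4 h.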
Cycloheximide cs: affects cycloheximide protein synthesis inhibition readout, counter-screen; cell reporter, cycloheximide protein synthesis inhibition counterscreen; max response, %; 12% of 300,000 active; AID 2314; in the data active = max response mostly above about 13%, no sharp cut-off; inactive = mostly below about 14%; note: read at 38.3 µM for the half of the compounds with a filed dose
Pf growth 96h: P. falciparum growth inhibition at 96 hour, primary screen for plastid delayed-death inhibitors. 6.9% of 320,000 active. P. falciparum luciferase reporter growth, 96 h. Potency, µM (titrated, usually from 28.7 µM), actives largely listed as inhibitors
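Two parasite generations (96 h, 37 C, 5% CO2) of compound exposure in infected erythrocytes (0.05% parasitemia, 2% hematocrit). Luciferase-reporter P. falciparum; decreased luminescence indicates inhibited growth, aimed at apicoplast-acting delayed death.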
A number is an active result; . = inactive; ? = inconclusive; / = not tested or not shown. In the library only some 21% were active in any assay of this set; here they are far more common. Unless noted, calls come from the whole dose curve; as a rule, active = well fitted inhibition curve with a large enough effect; inconclusive = small, poorly fitted or top-dose-only effect, or another doubt; inactive = no such curve, though single readings can be large or run the other way.

SMILES | Shiga inhibitor | Pf growth 48h | HCMV inh | HCV inh | Cycloheximide cs | Pf growth 96h
CCOC(=O)C1=C(O)CSC1=Nc1ccc(Cl)cc1 | . | 10µM | . | . | . | 10µM
COc1ccc2c(c1)nc(NCCCO)n2Cc1ccccc1 | . | . | . | . | . | .
OC1(c2ccc(F)cc2)CSC(=Nc2cccnc2)N1Cc1ccco1 (stereo unspecified) | . | 5.86µM | ? | ? | . | 2.33µM
O=C(CCN1C(=O)[C@@H]2Cc3ccccc3CN2C1=O)N[C@@H](Cc1ccccc1)C(=O)O | . | . | . | . | . | .
Clc1ccc(OCc2nc(-c3ccncc3)no2)c(Br)c1 | 71.1 | . | . | ? | 40.3 | .
O=C(NC(=S)Nc1ccccc1Br)c1cccnc1 | / | . | . | . | . | .
CC(C)c1cc(Br)ccc1OCCN1C(=O)NC(C)(C)C1=O | . | ? | -61 | . | . | .
Brc1ccccc1C1=Nn2c(nnc2-c2ccccc2)SC1 | . | ? | . | . | . | 8.3µM
CCOC(=O)C1=C(CSc2nc(-c3ccccc3)ccc2C#N)OC(N)=C(C#N)C1c1ccccc1 (stereo unspecified) | . | / | . | . | . | ?
CC(C)CN1C(=O)c2ccc(C(=O)Nc3ccccn3)cc2C1=O | . | . | . | . | 34 | .
O=C(Nc1cccc(C(=O)O)c1)Nc1cccc2ccccc12 | . | / | . | . | 21 | .
CC(=O)c1cccc(NC(=S)NC(=O)c2ccc(Br)cc2)c1 | . | . | . | . | 32.1 | .
Cc1cccc(NC(=O)c2ccc(Cl)nc2)n1 | . | . | . | . | . | .
CC1Oc2ccccc2N(Cc2ccccc2Cl)C1=O (stereo unspecified) | . | ? | . | . | . | 12µM
O=C(NCc1ccc(F)cc1)c1ccc2c(Cl)c3c(nc2c1)CCCC3 | / | / | -73 | / | / | /
COc1cc(OC)c(-c2nn3c(-c4ccco4)nnc3s2)cc1OC | . | 10µM | ? | . | . | .
OCC1CCCN(c2ncnc3scc(-c4ccccc4)c23)C1 (stereo unspecified) | . | ? | -63.2 | . | . | ?
COc1cccc2cc(C(=O)N3CCCCCCC3)c(=O)oc12 | 44 | ? | . | . | 32 | .
O=C(CCc1nnc(-c2ccsc2)o1)N1CCc2c(Cl)cccc2C1 | 104.4 | . | . | . | 30.2 | .
O=C1[C@H](O)[C@@H](O)C(=O)N1Cc1ccccc1 | . | . | . | . | . | .
COc1ccc2c(=O)c3c(=O)n(-c4ccc(C)cc4)c(-c4ccccc4)nc3oc2c1 | . | ? | / | / | . | ?
COc1ccccc1NC(=S)NCc1ccco1 | . | . | . | . | . | /
O=C(CC(=O)c1ccccc1)Nc1cc([N+](=O)[O-])ccc1Cl | . | . | . | . | 16 | .
COc1ccccc1OCC(=O)NC1CCCc2ccccc21 (stereo unspecified) | . | . | . | . | . | .
NS(=O)(=O)c1ccc(NCc2ccccc2OCc2ccccc2F)cc1 | . | . | ? | ? | . | .
COc1ccc(N2C(=O)c3ccccc3NC2c2ccccc2O)cc1 (stereo unspecified) | 57 | . | . | . | 43 | .
CCOC(CN1CCN(CC(C)C(=O)c2ccccc2)CC1)c1ccccc1 (stereo unspecified) | / | . | / | / | / | ?
O=C(Nc1ccc2[nH]c(=O)[nH]c2c1)c1c(F)c(F)c(F)c(F)c1F | . | . | . | . | . | ?
O=C(O)/C=C/C(=O)NCCC(c1ccccc1)c1ccccc1 | . | . | . | . | . | .
Nc1nc(COc2ccc(Cl)cc2)cs1 | 65 | . | . | . | 33 | .
